Screening data (PubChem BioAssay)
Hits are enriched below; roughly 11% of the tested compounds scored in any of these assays.
hNpr1 antagonist: Natriuretic polypeptide receptor (hNpr1) antagonism - Primary qHTS | HEK293 hNpr1 GloSensor cGMP, ANP-stimulated luminescence | Potency, µM (doses to about 46.3 µM), actives largely listed as inhibitors | hit rate 1.6% among 76,000 | Atrial natriuretic peptide receptor 1 (Homo sapiens), P16066 | AID 1347048, 2019; calls by dose curve; also: nearly all actives have a fitted effect of over 60% in size
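Compound pre-incubated 30 min at room temperature on GloSensor-loaded HEK293 cells stably carrying hNpr1 and the pGS-40F cGMP biosensor. Stimulation uses hNppA at 0.1 nM final; luminescence is taken at baseline and 20 min post-agonist.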
Luciferase inh: Firefly luciferase inhibition profiling of diverse chemical library using quantitative high-throughput screening. Luciferin 4-monooxygenase (Photinus pyralis), P08659. purified P. pyralis luciferase, luminescence, biochemical. Potency, µM (series often up to 115 µM), actives largely listed as inhibitors. hit rate 2.5% among 76,000; also: nearly all actives have a fitted effect of over 65% in size
Target sequence (P08659 whole entry, looked up): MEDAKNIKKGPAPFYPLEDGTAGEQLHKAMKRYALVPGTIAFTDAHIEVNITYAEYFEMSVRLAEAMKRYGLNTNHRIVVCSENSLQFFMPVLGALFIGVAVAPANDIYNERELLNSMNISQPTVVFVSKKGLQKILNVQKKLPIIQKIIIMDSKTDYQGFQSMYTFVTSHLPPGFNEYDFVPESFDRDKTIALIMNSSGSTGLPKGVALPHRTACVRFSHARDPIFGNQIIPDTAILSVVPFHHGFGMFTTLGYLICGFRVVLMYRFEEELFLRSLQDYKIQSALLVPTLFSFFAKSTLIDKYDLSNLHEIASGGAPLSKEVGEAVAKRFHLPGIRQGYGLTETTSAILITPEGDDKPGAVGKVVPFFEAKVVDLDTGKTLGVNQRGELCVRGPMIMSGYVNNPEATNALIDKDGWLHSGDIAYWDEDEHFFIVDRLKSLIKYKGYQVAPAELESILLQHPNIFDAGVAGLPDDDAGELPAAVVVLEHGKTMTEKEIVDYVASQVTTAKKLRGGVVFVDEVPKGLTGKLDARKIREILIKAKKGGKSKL
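Luminescence read by CCD imager after adding enzyme (10nM final) to wells holding compound, titrated in qHTS. Substrates 10uM each D-luciferin and ATP; buffer 50mM Tris acetate pH 7.5, 10mM Mg acetate, Tween-20, BSA.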
NIH3T3 tox: Cytotoxic Profiling in NIH 3T3 Cell Line of Diverse Libraries Using Quantitative High-Throughput Screening | hit rate 4.3% among 94,000 | Potency, µM (doses to about 96.7 µM), most hits filed as inhibitors | NIH 3T3 viability, CellTiter-Glo ATP luminescence, 48-72 h; also: nearly all actives have a fitted effect of over 55% in size
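First NIH 3T3 cells are plated at 400 cells/well; next compound is pinned in; then plates incubate 48 or 72 hr at 37 °C; finally CellTiter-Glo is added and luminescence read after 10 min.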
HEK cytotox: Cytotoxic Profiling in HEK 293 Cell Line of Diverse Libraries Using Quantitative High-Throughput Screening; HEK 293 viability, ATP luminescence (CellTiter-Glo), 48-72 h; Potency, µM (titrated, usually from 115 µM), hits mostly inhibitors; hit rate 6.6% among 94,000; also: nearly all actives have a fitted effect of over 60% in size
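HEK 293 cells seeded at 250 cells/well were exposed to compound for 48 or 72 hr at 37 degree Celsius. Viability taken as ATP content by CellTiter-Glo luminescence.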
Large screens that a line does not name were inactive; ! = a repeat was not active. Unless noted, calls follow the shape of the dose curve; as a rule, active = well fitted curve in the direction sought with a large enough effect; inconclusive = small, poorly fitted or top-dose-only effect, or another doubt; inactive = no such curve, though single readings can be large; an effect the other way counts as inactive or inconclusive.

COc1ccccc1N1CCN(C(=O)C[C@@H]2CCNC[C@@H]2Cc2cc(-c3ccc(F)cc3)on2)CC1	NIH3T3 tox inconclusive, HEK cytotox inconclusive
O=C(c1ccccc1F)N1CCC2(CC1)C(=NC1CCCC1)NC(=O)N2c1cccnc1	NIH3T3 tox 35µM (no result: hNpr1 antagonist, Luciferase inh)
CN(CC1CCOCC1)C(=O)CCCc1ccccc1	Luciferase inh 40µM
COc1cccc(CNC(=O)C2CCN(c3nc4ncccc4o3)CC2)c1	none (no result: hNpr1 antagonist, Luciferase inh)
COCCNC(=O)[C@@H]1CCCN1C(=O)c1cccc(-c2ccccc2OC)c1	none (no result: hNpr1 antagonist, Luciferase inh)
CCC(=O)NC[C@H]1Cn2cc(-c3ccc(OC)cc3)nc2CO1	Luciferase inh 63µM
O=C(Nc1ccc(F)cc1)OC1CN(Cc2ccco2)C(=O)CN(C(=O)c2cccs2)C1 (stereo not drawn)	HEK cytotox inconclusive (no result: hNpr1 antagonist, Luciferase inh)
O=C1CCN(C(=O)Cc2ccccc2)CCCC(c2nc(-c3cnccn3)no2)CCN1 (stereo not drawn)	none
CCc1nc2c(c(-c3ccc(OC)cc3)n1)CN(C(=O)c1ccccc1)CC2	NIH3T3 tox 14µM (no result: hNpr1 antagonist, Luciferase inh)
O=[N+]([O-])c1cccc(-c2noc([C@@H]3Cc4nc[nH]c4CN3)n2)c1	Luciferase inh 45µM!, HEK cytotox inconclusive
CCOCCNc1ncnc2c1CN(C1CCNC1)C(=O)CN2C (stereo not drawn)	none (no result: hNpr1 antagonist, Luciferase inh)
O=C(c1cc2ccccc2[nH]1)N1CCC2(C1)NC(=O)N(Cc1ccc(Cl)cc1)C2=O (stereo not drawn)	Luciferase inh inconclusive, NIH3T3 tox inconclusive, HEK cytotox 35.5µM
O=C(Nc1cccc(C(F)(F)F)c1)N[C@H]1CO[C@H]2[C@@H]1OC[C@@H]2Nc1nccc(C2CCCC2)n1	NIH3T3 tox 79µM, HEK cytotox inconclusive
c1ccc(-c2noc(-c3cncnc3N3CCN(c4ccccc4)CC3)n2)cc1	Luciferase inh inconclusive, NIH3T3 tox inconclusive, HEK cytotox 45µM
Cc1nn(C)c(C)c1S(=O)(=O)NCCc1ncc(C)n1Cc1ccc(F)cc1	none
CCC(C)(C)C(=O)N1CCC2(CC1)CC(N(Cc1ccc(F)cc1)C1CC1)CCO2 (stereo not drawn)	NIH3T3 tox inconclusive, HEK cytotox 45µM
O=C(NC1CCCC1)c1ccc(OC2CCN(CCCC(F)(F)F)CC2)c(Cl)c1	NIH3T3 tox inconclusive, HEK cytotox 32µM
CCCNC(=O)c1cccc2c1CCN2C(=O)Nc1ccc(OC)cc1	hNpr1 antagonist 5µM, Luciferase inh 0.35µM, NIH3T3 tox inconclusive, HEK cytotox inconclusive
Cc1nn(-c2ccc(F)cc2)c(Oc2ccccc2F)c1CCC(=O)N1CCCC1	NIH3T3 tox 28.2µM, HEK cytotox 35.5µM
O=S(=O)(NC[C@H]1Cn2c(-c3ccc(F)cc3)cnc2CO1)c1ccc(Cl)cc1	hNpr1 antagonist inconclusive, NIH3T3 tox inconclusive, HEK cytotox 100µM
COc1cccc(CN2CCCCCCNC(=O)CC2c2ccccc2)c1 (stereo not drawn)	NIH3T3 tox inconclusive, HEK cytotox inconclusive
COc1ccc(C(=O)N2CCCC3(C2)NC(=O)N(Cc2ccc(Cl)cc2)C3=O)cc1 (stereo not drawn)	HEK cytotox 50.1µM
COC(=O)[C@@H]1Cc2c([nH]c3ccccc23)[C@H]2C[C@@H](NCCO)C[C@@H](c3ccc(F)cc3)N21	NIH3T3 tox 28µM, HEK cytotox 28µM
O=C1[C@@H]2C[C@@H](CN2Cc2ccccc2)Oc2ccccc2N1CC1CC1	NIH3T3 tox inconclusive, HEK cytotox inconclusive
COc1cccc(CN2CC3(CCN(C)C3)c3cc(C(=O)NC4CCCCC4)ccc32)c1 (stereo not drawn)	NIH3T3 tox 25µM, HEK cytotox 56µM
Cc1ccc(OC(=O)N2CCC(Oc3ccc4c(cnn4CCC(=O)O)c3)CC2)cc1	NIH3T3 tox 35µM
O=c1n(-c2ccc(F)cc2F)nc2n1CCN(Cc1ccc(F)cc1)C2	NIH3T3 tox inconclusive, HEK cytotox 50.1µM
COCCn1cnc2ccc(-c3ccsc3)nc2c1=O	Luciferase inh inconclusive, NIH3T3 tox inconclusive
OC(c1cccc(C(F)(F)F)c1)c1nc(Nc2ccc(F)cc2F)n[nH]1 (stereo not drawn)	NIH3T3 tox 70.8µM, HEK cytotox 79.4µM
COCCCNC(=O)CCC1CCN(S(=O)(=O)c2ccccc2C)CC1	none (no result: hNpr1 antagonist, Luciferase inh)
COc1ccc(CNC(=O)C[C@@H]2CCNC[C@@H]2Cc2cc(C(C)(C)C)on2)cc1	HEK cytotox inconclusive
O=C(c1ccoc1)N1CCC[C@H](n2c(=O)n(Cc3ccccc3)c3cccnc32)C1	NIH3T3 tox inconclusive, HEK cytotox inconclusive
COc1ccc(NC(=O)N2CC(Oc3ccc(-c4nc(-c5ccccc5)no4)cc3)C2)cc1	Luciferase inh 1.4µM, HEK cytotox inconclusive
CN(C)C(=O)CN1C(=O)CO[C@H](c2ccc(NC(=O)c3ccc(C(F)(F)F)cc3)cc2)[C@H]1CO	Luciferase inh inconclusive
COc1ccc(-c2ccc(C(=O)N3CCCCC3)cc2)nn1	NIH3T3 tox 28µM, HEK cytotox inconclusive (no result: hNpr1 antagonist, Luciferase inh)
COc1cccc(CC(=O)N2CCCn3nc(C)c(-c4ccccc4C(C)C)c32)c1	hNpr1 antagonist inconclusive, NIH3T3 tox inconclusive, HEK cytotox inconclusive
CN(C)c1cc(=O)c2ccnc(-c3ccc(O)c(F)c3)c2o1	NIH3T3 tox 32µM
CC(C)c1nc2c(c(-c3ccc(Cl)cc3)n1)CCN(C(=O)c1ccccc1F)CC2	HEK cytotox inconclusive (no result: hNpr1 antagonist, Luciferase inh)
O=C(C[C@@H]1CCNC[C@@H]1Cc1cc(-c2ccccc2)on1)NC1CCCCC1	NIH3T3 tox inconclusive, HEK cytotox 100µM
COc1ccccc1NC(=O)CC1CCCN(c2cnn(C)c(=O)c2)C1 (stereo not drawn)	none
CN1C(=O)[C@H](OC(N)=O)[C@@H](C(=O)Nc2ccccc2)C12CCN(C(=O)c1ccco1)CC2	NIH3T3 tox inconclusive (no result: hNpr1 antagonist, Luciferase inh)
Cc1ccc(C(=O)N2CCC(c3n[nH]c(=O)n3-c3ccc(C)cc3)CC2)cc1	NIH3T3 tox inconclusive
CN(Cc1ccc(F)cc1)c1ccc2ncc(Nc3ccncc3)n2n1	hNpr1 antagonist inconclusive, NIH3T3 tox inconclusive, HEK cytotox inconclusive
O=C(Nc1cccc(F)c1)[C@@H]1C[C@@H](c2cccc(C(F)(F)F)c2)N(CC2CCOCC2)C1	NIH3T3 tox 20µM, HEK cytotox 22µM
CN(C)c1cc(=O)c2ccnc(Nc3ccccn3)c2o1	NIH3T3 tox 71µM
O=C(OCc1ccccc1)N1CCC(Oc2cnc3c(ccn3-c3cncnc3)c2)CC1	hNpr1 antagonist inconclusive, NIH3T3 tox inconclusive, HEK cytotox 79µM
